The supplement of paper PMC8728848
This is one part of a sample in which the strongest signals are shown more often than they occur.

Assays:
Experiment in all cases: glycan array binding signal (z-score within array); higher = stronger binding
Conditions in all cases: glycan notation: IUPAC condensed, linker removed; mutation: G182A
Fuc(a1-2)Gal(b1-4)GlcNAc = molecular target: Fuc(a1-2)Gal(b1-4)GlcNAc
How it was run: (§1)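 The Consortium for Functional Glycomics database supplied 3228 glycan arrays, of which those lacking an available protein sequence were dropped. The binding signal, a within-array Z-score, was averaged across arrays of the same protein sequence and across linkers. Negative scores can be read as non-binding.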

[1] = molecular target: Fuc(a1-2)Gal(b1-4)GlcNAc(b1-3)Gal(b1-4)GlcNAc(b1-3)Gal(b1-4)GlcNAc
How it was run: as §1

[2] = molecular target: Fuc(a1-2)Gal(b1-4)GlcNAc(b1-3)GalNAc
How it was run: as §1

[3] = molecular target: Fuc(a1-2)[Gal(a1-3)]Gal(b1-4)GlcNAc
How it was run: as §1

[4] = molecular target: Fuc(a1-2)[Gal(a1-3)]Gal(b1-4)GlcNAc(b1-2)Man(a1-3)[Fuc(a1-2)[Gal(a1-3)]Gal(b1-4)GlcNAc(b1-2)Man(a1-6)]Man(b1-4)GlcNAc(b1-4)GlcNAc
How it was run: as §1

[5] = molecular target: Fuc(a1-2)[GalNAc(a1-3)]Gal(b1-4)GlcNAc(b1-2)Man(a1-3)[Fuc(a1-2)[GalNAc(a1-3)]Gal(b1-4)GlcNAc(b1-2)Man(a1-6)]Man(b1-4)GlcNAc(b1-4)GlcNAc
How it was run: as §1

[6] = molecular target: Fuc(a1-2)[GalNAc(a1-3)]Gal(b1-4)GlcNAc(b1-3)Gal(b1-4)GlcNAc(b1-3)Gal(b1-4)GlcNAc
How it was run: as §1

[7] = molecular target: Fuc(a1-3)[Gal(b1-4)]GlcNAc(b1-2)Man(a1-3)[Fuc(a1-3)[Gal(b1-4)]GlcNAc(b1-2)Man(a1-6)]Man(b1-4)GlcNAc(b1-4)GlcNAc
How it was run: as §1

[8] = molecular target: Fuc(a1-3)[Gal(b1-4)]GlcNAc(b1-3)Gal(b1-3)[Fuc(a1-4)]GlcNAc
How it was run: as §1

Gal(a1-3)GalNAc = molecular target: Gal(a1-3)GalNAc
How it was run: as §1

Gal(a1-4)Gal(b1-4)Glc = molecular target: Gal(a1-4)Gal(b1-4)Glc
How it was run: as §1

[9] = molecular target: Gal(b1-3)GalNAc(b1-4)Gal(b1-4)Glc
How it was run: as §1

[10] = molecular target: Gal(b1-4)GlcNAc(b1-2)Man(a1-6)[Man(a1-3)]Man(b1-4)GlcNAc(b1-4)GlcNAc
How it was run: as §1

[11] = molecular target: Gal(b1-4)GlcNAc(b1-3)Gal(b1-4)GlcNAc(b1-3)Gal(b1-4)GlcNAc
How it was run: as §1

[12] = molecular target: Gal(b1-4)GlcNAc(b1-6)Gal(b1-4)GlcNAc
How it was run: as §1

[13] = molecular target: Gal3S(b1-3)[Fuc(a1-4)]GlcNAc
How it was run: as §1

GalNAc(a1-3)Gal = molecular target: GalNAc(a1-3)Gal
How it was run: as §1

[14] = molecular target: GalNAc(b1-3)Gal(a1-6)Gal(b1-4)Glc
How it was run: as §1

[15] = molecular target: GlcNAc(a1-4)Gal(b1-4)GlcNAc(b1-3)Gal(b1-4)GlcNAc(b1-3)Gal(b1-4)GlcNAc
How it was run: as §1

[16] = molecular target: GlcNAc(b1-3)Gal(b1-4)GlcNAc(b1-3)Gal(b1-4)GlcNAc
How it was run: as §1

GlcNAc3Prop(b1-4)GlcNAc = molecular target: GlcNAc3Prop(b1-4)GlcNAc
How it was run: as §1

Man(a1-2)Man(a1-3)Man = molecular target: Man(a1-2)Man(a1-3)Man
How it was run: as §1

[17] = molecular target: Man(a1-2)Man(a1-3)[Man(a1-2)Man(a1-6)]Man
How it was run: as §1

[18] = molecular target: Neu5Ac(a2-3)Gal(b1-3)[Fuc(a1-4)]GlcNAc(b1-3)Gal(b1-3)[Fuc(a1-4)]GlcNAc
How it was run: as §1

[19] = molecular target: Neu5Ac(a2-3)Gal(b1-4)GlcNAc(b1-2)Man(a1-3)[Neu5Ac(a2-6)Gal(b1-4)GlcNAc(b1-2)Man(a1-6)]Man(b1-4)GlcNAc(b1-4)GlcNAc
How it was run: as §1

Neu5Ac(a2-3)GalNAc = molecular target: Neu5Ac(a2-3)GalNAc
How it was run: as §1

Neu5Ac(a2-6)Gal(b1-4)Glc = molecular target: Neu5Ac(a2-6)Gal(b1-4)Glc
How it was run: as §1

[20] = molecular target: Neu5Ac(a2-6)Gal(b1-4)GlcNAc
How it was run: as §1

[21] = molecular target: Neu5Ac(a2-6)Gal(b1-4)GlcNAc(b1-3)GalNAc
How it was run: as §1

[22] = molecular target: Neu5Ac(a2-6)GlcNAc(b1-4)GlcNAc(b1-4)GlcNAc
How it was run: as §1

[23] = molecular target: Neu5Ac(a2-8)Neu5Ac(a2-8)Neu5Ac(a2-3)[GalNAc(b1-4)]Gal(b1-4)Glc
How it was run: as §1

[24] = molecular target: Neu5Ac9Ac(a2-6)Gal(b1-4)GlcNAc
How it was run: as §1

Neu5Gc(a2-3)Gal(b1-4)Glc = molecular target: Neu5Gc(a2-3)Gal(b1-4)Glc
How it was run: as §1

B1: Gal 3 (Homo sapiens), P17931 (protein)
chain: MADNFSLHDALSGSGNPNPQGWPGAWGNQPAGAGGYPGASYPGAYPGQAPPGAYPGQAPPGAYHGAPGAYPGAPAPGVYPGPPSGPGAYPSSGQPSAPGAYPATGPYGAPAGPLIVPYNLPLPGGVVPRMLITILGTVKPNANILDFQRGNDVAFHFNPRFNENNRRVIVCNTKLDNNWAREERQSVFPFESGKPFKIQVLVEPDHFKVAVNDAHLLQYNHRVKKLNEISKLGISGDIDLTSASYTMI
What does the source list for B1?
glycan array binding signal (z-score) (Fuc(a1-2)Gal(b1-4)GlcNAc): -0.188; glycan array binding signal (z-score) [1]: 5.12; glycan array binding signal (z-score) [2]: -0.187; glycan array binding signal (z-score) [3]: 1.68; glycan array binding signal (z-score) [4]: 9.17; glycan array binding signal (z-score) [5]: 5.25; glycan array binding signal (z-score) [6]: 6.29; glycan array binding signal (z-score) [7]: -0.191; glycan array binding signal (z-score) [8]: -0.188; glycan array binding signal (z-score) (Gal(a1-3)GalNAc): -0.185; glycan array binding signal (z-score) (Gal(a1-4)Gal(b1-4)Glc): -0.192; glycan array binding signal (z-score) [9]: -0.189; glycan array binding signal (z-score) [10]: -0.197; glycan array binding signal (z-score) [11]: 7.13; glycan array binding signal (z-score) [12]: -0.196; glycan array binding signal (z-score) [13]: -0.186; glycan array binding signal (z-score) (GalNAc(a1-3)Gal): -0.192; glycan array binding signal (z-score) [14]: -0.19; glycan array binding signal (z-score) [15]: 9.32; glycan array binding signal (z-score) [16]: 4.53; glycan array binding signal (z-score) (GlcNAc3Prop(b1-4)GlcNAc): -0.182; glycan array binding signal (z-score) (Man(a1-2)Man(a1-3)Man): -0.189; glycan array binding signal (z-score) [17]: -0.189; glycan array binding signal (z-score) [18]: -0.187; glycan array binding signal (z-score) [19]: -0.168; glycan array binding signal (z-score) (Neu5Ac(a2-3)GalNAc): -0.192; glycan array binding signal (z-score) (Neu5Ac(a2-6)Gal(b1-4)Glc): -0.183; glycan array binding signal (z-score) [20]: -0.177; glycan array binding signal (z-score) [21]: -0.143; glycan array binding signal (z-score) [22]: -0.191; glycan array binding signal (z-score) [23]: -0.167; glycan array binding signal (z-score) [24]: -0.189; glycan array binding signal (z-score) (Neu5Gc(a2-3)Gal(b1-4)Glc): -0.195
